These are literature values, as cited in PubChem BioAssay AID977611.

For orientation: Kd means the concentration at which binding is half-saturated.

Hit rate of the full screen: of about 3,900 compounds, about 3,900 (100%) were called active. No cut-off is given here; in the data, nearly all actives have Kd up to about 4200 µM. So high a share suggests a set chosen from earlier hits. The list shows a part of the results. Where a SMILES comes first, the peptide text is derived from it. Square brackets hold non-standard residues; d marks the D form. Residues, ends and D or L forms follow the SMILES beside them. Peptide text beside a SMILES is read from it. Orn(CH(NH2)2) = NC(N)NCCC[C@H](N)C(=O)O; Cha = N[C@@H](CC1CCCCC1)C(=O)O

The data set is described as follows: PubChem AID 977611. The note with it: PDB protein-ligand complexes, literature Kd.

As for `CCCCC/C=C\C/C=C\CCCCCCCCCC(=O)N[C@@H](CO[C@H]1O[C@H](CO)[C@H](O)[C@H](O)[C@H]1O)[C@H](O)[C@H](O)CCCCCCCCCCCCCC`, the equilibrium dissociation constant (Kd) (protein: L363, PDB entry 3ubx) was 25.2 nM (active).
As for `CCCCCC[C@@H](O)[C@H](CCCCCC)C(=O)O`, for the setting “protein: Peptidoglycan recognition protein 1, PDB entry 3t2v”, the Kd was 103 nM (active).
Regarding `CC(C)C[C@H](NC(=O)[C@@H](N)CCCCN)C(=O)N[C@@H](Cc1ccc(O)cc1)C(=O)N[C@@H](CC1CCCCC1)C(=O)N[C@@H](CC(C)C)C(=O)N1CCC[C@H]1C(=O)N[C@@H](CCCNC(N)N)C(=O)N1CCC[C@H]1C(=O)N[C@H](C=O)[C@@H](C)O` (H-KLY[Cha]LP[Orn(CH(NH2)2)]PT-aldehyde), the Kd (protein: E. coli Chaperone protein dnaK, PDB entry 3dpo) was 5.5 nM (active).
As to `CC(C)C[C@H](N)C(=O)N[C@@H](Cc1ccc(O)cc1)C(=O)N[C@@H](CC1CCCCC1)C(=O)N[C@@H](CC1CCCCC1)C(=O)N1CCC[C@H]1C(=O)N[C@@H](CCCNC(N)N)C(=O)N1CCC[C@H]1C(=O)N[C@H](C(N)=O)[C@@H](C)O` (H-LY[Cha][Cha]P[Orn(CH(NH2)2)]PT-NH2), the dissociation constant Kd (protein: Chaperone protein DnaK, PDB entry 4hy9) is 80 nM (active).
With `CC[C@H](C)[C@H](NC(=O)[C@H](CC1CCCCC1)NC(=O)[C@H](Cc1ccc(O)cc1)NC(=O)[C@@H](N)CC(C)C)C(=O)N1CCC[C@H]1C(=O)N[C@@H](CCCNC(N)N)C(=O)N1CCC[C@H]1C(N)=O` (H-LY[Cha]IP[Orn(CH(NH2)2)]P-NH2), the Kd (protein: Chaperone protein DnaK, PDB entry 4hyb) was 350 nM (active).
As for `NC1NC(=O)c2c([nH]c(=S)n2CCO)N1` (configuration not stated), the Kd (protein: 7,8-DIHYDRO-6-HYDROXYMETHYLPTERIN-PYROPHOSPHOKINASE, PDB entry 4ad6) is 16700 nM (active).
Regarding H-VNPTGCARSEPKMS-OH, the Kd (protein: WD repeat-containing protein 5, WDR5, PDB entry 4ery) is 54 nM (active).
Regarding H-INPTGCARSEPKI-OH, the Kd (protein: WD repeat-containing protein 5, WDR5, PDB entry 4erq) is 75 nM (active).
As to `C[C@H](NC(=O)[C@H](CC(=O)O)NC(=O)[C@H](CCCCN)NC(=O)[C@H](CO)NC(=O)[C@H](C)NC(=O)[C@@H](N)CO)C(=O)O` (H-SASKDA-OH), where the note is “protein: Histone-lysine N-methyltransferase SETD7 (Y335F mutant), PDB entry 4j7i”, the dissociation constant (Kd) is 8800 nM (active).
In the case of H-KEKSD-OH, the Kd (protein: Coatomer subunit beta', PDB entry 4j77) was 3400 nM (active).
For `NC(N)=N/C=C/C[C@H](N[C@H](CCC(=O)O)C(=O)O)C(=O)O`, for the setting “protein: Nopaline-binding periplasmic protein NocT WT, PDB entry 4pox”, the Kd is 3700 nM (active).
Consider `CC(C)(C)c1cccc(C2C=CC=NC2=O)c1` (configuration not stated), for which the equilibrium dissociation constant (Kd) (protein: RNA-directed RNA polymerase, PDB entry 4ih7) was 5800 nM (active).
Turning to `NC1NC(=O)c2[nH]cc(CN3C[C@H](CO)[C@@H](O)C3)c2N1` (some centres not stated), for the setting “protein: Purine nucleoside phosphorylase (W16Y, W94Y, W178Y, H257W mutation), PDB entry 4ear”, the equilibrium dissociation constant (Kd) is 0.151 nM (active).
Consider `CC1(C)CNC(=[N+]2CCN(c3ncnc4sc(CC(F)(F)F)cc34)CC2)S1`, for which, under “protein: Menin (A541T mutation), PDB entry 4gq4”, the Kd was 22 nM (active).
Take `C[C@H](NC(=O)[C@H](CCCCN)NC(=O)[C@H](CC(=O)O)NC(=O)[C@@H](N)CCCCN)C(=O)N[C@@H](CCCCN)C(=O)N[C@@H](CO[P+](O)(O)O)C(=O)N[C@@H](CS)C(=O)O`: where the note is “protein: 14-3-3 PROTEIN ZETA/DELTA, PDB entry 4bg6”, the Kd was 69 nM (active).
Consider `CC(C)[C@H](NC(=O)[C@H](CO[P+](O)(O)O)NC(=O)[C@H](CCCCN)NC(=O)[C@H](CCCNC(N)N)NC(=O)[C@H](CCCNC(N)N)NC(=O)[C@@H](N)CCCCN)C(=O)O`, for which the Kd (protein: 14-3-3 protein sigma, PDB entry 4fr3) is 70 nM (active).
As for `CC(C)[C@H](NC(=O)[C@H](CO[P+](O)(O)O)NC(=O)[C@H](CCCCN)NC(=O)[C@H](CCCNC(N)N)NC(=O)[C@H](CCCNC(N)N)NC(=O)[C@H](C)N)C(=O)O`, the dissociation constant (Kd) (protein: 14-3-3 protein sigma, PDB entry 3ux0) was 550 nM (active).
In the case of `NC(=NCC[C@H](N)C(=O)O)NO`, the Kd (protein: Arginase, PDB entry 4q3u) was 360 nM (active).
As to H-FNIVGTTYPC-OH, under “protein: Gephyrin GephE, PDB entry 4u90”, the Kd was 288 nM (active).
Consider `CC[C@H](C)[C@H](NC(=O)[C@H](CC(N)=O)NC(=O)[C@@H](N)Cc1ccccc1)C(=O)N[C@H](C(=O)NCC(=O)N[C@H](C(=O)N[C@H](C(=O)N[C@@H](Cc1ccc(O)cc1)C(=O)N1CCC[C@H]1C(=O)O)[C@@H](C)O)[C@@H](C)O)C(C)C` (H-FNIVGTTYP-OH), for which, where the note is “protein: Gephyrin GephE, PDB entry 4tk2”, the Kd is 190000 nM (active).
In the case of `CC[C@H](C)[C@H](NC(=O)[C@@H](NC(=O)[C@@H](NC(=O)[C@H](CCCCN)NC(=O)[C@H](CC(=O)O)NC(=O)[C@@H](N)C(C)C)C(C)C)C(C)C)C(=O)N[C@@H](CC(N)=O)C(=O)N1CCC[C@H]1C(=O)N[C@@H](Cc1ccc(O)cc1)C(=O)N[C@@H](Cc1ccccc1)C(=O)NCC(=O)O` (H-VDKVVINPYFG-OH), under “protein: Malcavernin CCM2 PTB domain, PDB entry 4wj7”, the Kd is 13000 nM (active).
Consider `CC[C@H](C)[C@H](NC(=O)[C@@H](NC(=O)[C@H](Cc1ccc(O)cc1)NC(=O)[C@H](C)N)[C@@H](C)O)C(=O)N[C@@H](CS)C(=O)N[C@@H](C)C(=O)NCC(=O)N[C@H](C(=O)N[C@@H](CCC(N)=O)C(=O)N[C@H](C(=O)N[C@@H](CC(=O)O)C(=O)N1CCC[C@H]1C(=O)O)[C@@H](C)O)[C@@H](C)O` (H-AYTICAGTQTDP-OH), for which the dissociation constant (Kd) (protein: Dynein light chain 1, cytoplasmic LC8, PDB entry 4qh7) is 1140 nM (active).
